# Bioassay records from PubChem BioAssay.
# PAX8 reporter = inhibitors of PAX8-driven TPO luciferase reporter, primary screen, RMG-I cells, single concentration; hit rate 1.2% among 360,000; inhibition, % at 12.6 µM; AID 652154, 2013; SteadyGlo, 24 h;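 active means mean replicate inhibition at least 60% with every replicate also reaching 60%; inconclusive means only one of the two criteria is met; inactive means mean below 60% and not all replicates reaching 60%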;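 further: luciferase light reporting Pax8 driven TPO promoter activity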
# EWS-Fli block = EWS/Fli-driven NR0B1 reporter inhibitors, primary screen, A673 cells, NR0B1 luciferase, luminescence, MLPCN library; AID 651661, 2012; viability-normalised; inhibition, % at 12.6 µM; hit rate 0.67% among 350,000;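 active means mean inhibition of at least 50% after viability correction, with every replicate also passing that limit; inconclusive means mean reaches 50% but only one of two replicates passes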;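 further: firefly luciferase signal divided by Alamar Blue viability fluorescence both relative to DMSO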
# HIV Env fusion = inhibitors of HIV-1 Env-driven cell-cell fusion, primary screen, HeLa-JRFL effector, CEM21 target cells, luciferase. inhibition, % at 12.3 µM. hit rate 1.1% among 360,000. AID 651610, 2012;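 active means mean replicate inhibition score of at least 50 and every replicate individually at or above 50; inconclusive means only one of the two criteria met; inactive means mean below 50 and not all replicates reaching 50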
# GAA850 FXN act = FXN promoter activators, primary screen, cell-based, luciferase luminescence, HEK293 lucGAA850. HEK293 lucGAA850 FXN promoter luciferase reporter, 24 h; percent of 10 µM SAHA response. activation, % at 6 µM. hit rate 0.56% among 360,000. AID 540364, 2011;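 active means activation above the average of all compounds screened plus 3 SD, cutoff fixed separately per campaign, cut at about 7.5% in these data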
# F508del corr = F508del CFTR correction, initial screen, CFBE line, single point | CFBE cells, YFP halide quenching; stimulated with forskolin plus potentiator P3; % fluorescence drop versus neutral controls | activity (quench increase), % at 7.58 µM | hit rate 0.36% among 350,000 | AID 720511, 2013;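 active means mean added fluorescence quench of at least 8% versus neutral control, with both replicates also reaching 8%; inconclusive means only one of the mean or replicate conditions met; inactive means mean below 8% and not both replicates reaching 8%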;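 further: cells transiently co-express mutant CFTR-F508del with the halide-sensitive YFP; corrector assay measuring rescue of mutant channel to the surface after 24 h compound exposure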
# A number is an active result; 0 = inactive; ? = inconclusive; - = no result given; [ ] = another dose, or the depositor's remark. A selection: hits, their analogues and other compounds. The true share with any hit is near 2.5%.
SMILES,PAX8 reporter,EWS-Fli block,HIV Env fusion,GAA850 FXN act,F508del corr
COc1ccccc1C#Cc1ccc2c(c1)O[C@@H](CN(C)Cc1cncnc1)[C@H](C)CN([C@H](C)CO)S2(=O)=O,85.5,0,0,-,0
CCNc1nc(SCC(=O)Nc2ccc(Cl)c(Cl)c2)nc(N(C)C)n1,0,0,0,0,0
Cc1cccc(NC(=O)C2CCN(S(=O)(=O)c3ccc4c(c3)OCCO4)CC2)n1,0,0,-,0,0
CC(=O)Nc1cccc(C(=O)/C=C/c2ccc(C)cc2)c1,75,0,0,0,-
Cc1ccc(S(=O)(=O)N2[C@@H](c3cccc(Cl)c3)C(C(=O)OC(C)(C)C)=CC[C@H]2c2cccc(Cl)c2)cc1,0,0,0,-,0
Cc1nc2ccccc2n1CC(=O)NCc1ccccc1,-,-,83,0,-
Cc1ccc(S(=O)(=O)N2CCC(C(=O)Nc3ccc(S(=O)(=O)N4CCCC4)cc3)CC2)cc1C,67,0,0,0,0
COc1ccc(C(O)(CCC(C)C)C(CN2CCOCC2)c2ccc(Cl)cc2)cc1 (stereo not drawn),0,0,?,0,0
CCc1cc2c(nc1CC)CCCN2S(=O)(=O)c1ccc(OC)cc1,0,72,0,-,0
O=C(NNC(=O)C12CC3CC(CC(C3)C1)C2)c1ccccc1F,81,0,0,0,0
CC(C)(C)NS(=O)(=O)c1cc2c3c(c1)CCN3C(=O)CC2,0,0,0,0,0
C[C@H]1CN([C@@H](C)CO)C(=O)c2cccc(NC(=O)CCCCCC(=O)Nc3ccccc3N)c2O[C@@H]1CN(C)Cc1ccc(Cl)c(Cl)c1,65.1,-,-,-,0
CO[C@@H]1CN(C)C(=O)c2cc(NS(C)(=O)=O)ccc2OC[C@@H](C)N(C(=O)C2CC2)C[C@H]1C,0,0,-,-,0
C[C@@H]1CN([C@H](C)CO)C(=O)Cc2cc(NS(C)(=O)=O)ccc2O[C@H]1CN(C)S(=O)(=O)c1cn(C)cn1,0,0,0,-,0
O=C(c1ccc(Br)cc1)C(CN1CCOCC1)c1ccccc1 (stereo not drawn),0,0,0,0,0
COc1cccc(CC(=O)Nc2nc3c(s2)C(=O)CC(C)(C)C3)c1,99,0,0,0,0
O=C(c1ccccc1F)N1CCCC(c2ccccc2)C1 (stereo not drawn),67,0,-,0,0
CCCc1ccc(-c2ccc(/C=C/C(=O)O)cc2)nc1,0,56.5,60.7,0,0
CC(C)C#Cc1cnc2c(c1)C(=O)N([C@H](C)CO)C[C@H](C)[C@H](CN(C)C(=O)Cc1ccccn1)O2,0,0,0,-,0
COc1cc(OC)c(NC2=CC(=O)C(=O)c3ccccc32)cc1Cl,93,0,0,0,0
C[C@@H]1CN([C@H](C)CO)S(=O)(=O)c2ccc(C3=CCCC3)cc2O[C@@H]1CN(C)Cc1ccccc1F,0,0,0,-,0
N#Cc1ccc(-c2ccc(OCC(O)Cn3nnc4ccccc43)cc2)cc1 (stereo not drawn),0,-,58.9,0,-
CC[C@@]1(C(=O)OC)N[C@H](CN(C)C(=O)c2ccccc2)[C@@H]2C(=O)N(Cc3ccccc3)C(=O)[C@@H]21,0,0,0,0,0
COC(=O)c1cn(C(=O)c2ccc(C)cc2C)c2ccccc12,0,0,0,0,11
COc1ccc(S(=O)(=O)N2CC[C@H]3[C@@H](CO)N(C)c4ccc(-c5ccc(F)cc5)cc4[C@H]32)cc1,0,0,-,-,0
SMILES,PAX8 reporter,EWS-Fli block,HIV Env fusion,GAA850 FXN act,F508del corr
CCCNC(=O)C[C@@H]1C[C@H]2c3cc(NC(=O)Cc4ccncc4)ccc3O[C@H]2[C@H](CO)O1,0,0,97.9[16.7 µM],-,0
O=[N+]([O-])c1cc(-c2ncccn2)c([N+](=O)[O-])s1,0,60.5,0,0,0
C[C@@H]1CN([C@H](C)CO)C(=O)Cc2cc(NS(C)(=O)=O)ccc2O[C@@H]1CN(C)S(=O)(=O)c1ccc(Cl)cc1,0,0,0,-,0
CCc1c(C)sc(NC(=O)c2cccs2)c1C#N,0,0,-,0,0
Cc1ccc(S(=O)(=O)NCCCN(C)C)cc1,-,-,-,0,-
C=C1C(=O)[C@]23C[C@H]1CCC2[C@@]1(C)C(C[C@@H]3O)[C@](C)(C(=O)OC)CC[C@@H]1O (stereo partly drawn),108,59,0,-,0
O=C(Nc1ccc(Cl)cc1)C1CCCN(C2=NS(=O)(=O)c3ccccc32)C1 (stereo not drawn),0,0,70,0,0
Cc1cccc(-c2ccc([C@H]3[C@@H](CO)N4CCCCN(S(=O)(=O)c5cccc(C)c5)C[C@@H]34)cc2)c1,95.8,0,-,-,0
O=C(c1ccc(CS(=O)c2ccccc2Cl)o1)N1CCOCC1 (stereo not drawn),0,0,0,0,0
